# Results taken from PubChem BioAssay AID743379 (National Center for Advancing Translational Sciences (NCATS), 2014).
# Calls of active or inactive are those of the source. Calls come from the whole dose curve.
# Molecular target: Phosphatidylinositol 5-phosphate 4-kinase type-2 beta (Homo sapiens) (UniProt P78356)
# Experiment: qHTS for Inhibitors of PI5P4K: PI5P4K-beta 32P-ATP TLC Secondary Assay for Probe SAR
# Details: recombinant PI5P4K-beta, 32P-ATP TLC lipid kinase assay
# Excerpt: In addition to finding PI5P, we discovered the type II phosphatidylinositol 5-phosphate 4-kinase (PI5P4K) family (alpha, beta, gamma isoforms) that catalyze the conversion of PI5P to PI(4,5)P2. Alternatively, PI(4,5)P2 can also be synthesized through phosphatidylinositol-4-phosphate (PI4P) by the type I phosphatidylinositol 4-phosphate 5-kinases (PI4P5K). These PI5P4K enzymes therefore represent one way by which cells can regulate endogenous PI5P levels and play important roles in insulin signaling and in stress responses. […] A qHTS PI5P4K-alpha ADP-Glo assay was developed to identify specific modulators of human PI5P4K, phosphatidylinositol-5-phosphate 4-kinase (Type II PIPK). To confirm that the active compounds and their analogs were true and selective inhibitors, a secondary Thin-layer Chromatography (TLC) assays against recombinant PI5P4K-alpha, PI4P5K-alpha or PI5P4K-beta that utilize a radioactively labeled ATP were developed. The data herein is the result of the PI5P4K-beta TLC assay. […]
# The kinase reaction was carried out in a total of 50 microL of kinase buffer (50 mM HEPES pH 7.4 and 10 mM MgCl2) containing 20 microM of the lipids that were suspended by sonication. […] The radiolabeled product, PI(4,5)P2, was quantified with a phosphorimager (Molecular Dynamics, STORM840, GE Healthcare, Waukesha, WI, USA).
# Sequence of Phosphatidylinositol 5-phosphate 4-kinase type-2 beta (Homo sapiens) (P78356 whole entry, looked up): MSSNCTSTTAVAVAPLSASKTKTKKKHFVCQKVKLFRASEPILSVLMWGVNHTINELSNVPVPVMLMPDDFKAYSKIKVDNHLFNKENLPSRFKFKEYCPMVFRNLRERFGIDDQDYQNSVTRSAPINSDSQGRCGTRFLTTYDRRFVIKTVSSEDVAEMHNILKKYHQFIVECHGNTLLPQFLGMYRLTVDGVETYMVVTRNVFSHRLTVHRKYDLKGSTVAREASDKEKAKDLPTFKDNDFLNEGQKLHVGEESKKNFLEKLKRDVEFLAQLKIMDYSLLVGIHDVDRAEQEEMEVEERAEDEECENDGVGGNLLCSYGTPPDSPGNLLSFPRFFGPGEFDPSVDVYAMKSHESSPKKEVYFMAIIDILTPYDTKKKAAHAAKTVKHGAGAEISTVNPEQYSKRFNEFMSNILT
row,SMILES,Potency
1,O=C1Nc2ccc(C(=O)c3ccco3)cc2/C1=C/c1cc(Cl)c(O)c(Cl)c1,890 nM (active)
